According to PubChem BioAssay (Tox21):
Several values for one entry are separate records, joined by “and”; a condition that tells them apart may be missing. Equal values may be shown once. Results filed as inconclusive are left out. The source holds several records for some structures; these can differ, active in one and inactive in another. Activity calls are given as the source filed them. Unless noted, the call rests on the fitted dose curve; in most records, active means well fitted curve in the direction sought with a large enough effect in the repeat runs; inconclusive means weak or mixed curves; inactive means no such curve, though single readings can be large; an effect the other way counts as inactive or inconclusive.

Columns and labels:
[1] = target: Progesterone receptor (Homo sapiens) (UniProt P06401); assay: qHTS assay to identify small molecule antagonists of the progesterone receptor (PR) signaling pathway (AID 1346795; active means well fitted inhibition curve with a large enough effect in the signal ratio in the repeat runs, not every such curve was filed as active; the % refers to the signal ratio)
Method in brief: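 Antagonist mode: compounds tested against 1 nM (final) promegestone stimulation in HEK293T cells expressing PR-UAS-bla reporter, 16 hr at 37C, 5% CO2; beta-lactamase activity detected via B/G FRET substrate after 2 hr at room temperature.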

[2] = qHTS assay to identify small molecule antagonists of the progesterone receptor (PR) signaling pathway - cell viability counter screen (AID 1346798); further: series mostly up to about 92 µM; nearly all actives have a fitted effect of over 50% in size
Method in brief: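 Counter screen for cytotoxicity: viability of PR-UAS-bla HEK293T cells was measured with CellTiter-Glo luminescence following 16 hr compound exposure in the presence of R5020.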

[3] = qHTS assay to identify small molecule agonists of the progesterone receptor (PR) signaling pathway - cell viability counter screen (AID 1346799; calls by dose curve; further: nearly all actives have a fitted effect of over 45% in size)
Method in brief: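 Cells (PR-UAS-bla HEK293T) are plated at 3,000/well in 2% charcoal-stripped FBS medium, rested 6 hr, dosed and incubated 16 hr at 37C. CellTiter-Glo is then added and luminescence measured after 30 min at room temperature.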

[4] = qHTS assay to identify small molecule antagonists of the TGF-beta/Smad signaling pathway - cell viability counter screen (AID 1346824); further: nearly all actives have a fitted effect of over 50% in size
Method in brief: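 Cytotoxicity counter-screen run in the same wells as the beta-lactamase Smad reporter read: CellTiter-Glo luminescence after 30 min at room temperature. HEK 293T SBE-bla cells had 5 hr compound exposure at 37 C with TGF-beta1 (0.25 ng/mL stock).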

[5] = qHTS assay to identify small molecule agonists of the TGF-beta/Smad signaling pathway - cell viability counter screen (AID 1346829); further: top concentration of the series differs between compounds; nearly all actives have a fitted effect of over 45% in size
Method in brief: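 Same-well cytotoxicity: CellTiter-Glo added after the 2 hr room-temperature beta-lactamase substrate step, luminescence measured 30 min later; cells had 5 hr of compound at 37 C.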

[6] = qHTS assay to identify small molecule agonists of the TGF-beta/Smad signaling pathway (AID 1346859; active means well fitted activation curve with a large enough effect in the signal ratio in the repeat runs, not every such curve was filed as active; the % refers to the signal ratio; further: series mostly up to about 77 µM)
Method in brief: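 Reporter line: HEK 293T with stably integrated SBE-controlled beta-lactamase. Compound exposure lasts 5 hr at 37 C and 5% CO2; substrate loading follows for 2 hr at room temperature, with emission read at 460 and 530 nm.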

[7] = target: Thyrotropin-releasing hormone receptor (Homo sapiens) (UniProt P34981); assay: qHTS assay to identify small molecule antagonists of the thyrotropin-releasing hormone receptor (TRHR) signaling pathway (AID 1346877; active means well fitted inhibition curve with a large enough effect in the repeat runs, not every such curve was filed as active; further: series mostly up to about 51 µM)
Method in brief: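 Antagonism is measured as suppression of the calcium response to 1 nM TRH in TRHR-HEK293 cells that have been dye-loaded for 2 h at 37 °C after overnight plating. Each compound is tested at 15 concentrations in triplicate.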

[8] = target: Thyrotropin-releasing hormone receptor (Homo sapiens) (UniProt P34981); assay: qHTS assay to identify small molecule agonists of the thyrotropin-releasing hormone receptor (TRHR) signaling pathway (AID 1346891; calls by dose curve;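 further: HEK293 cells expressing TRHR with calcium dye readout; series mostly up to about 58 µM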)
Method in brief: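 Cells: TRHR-Hek293, seeded and incubated 18 h. Dye loading: 2 h at 37 °C. Compound added from DMSO stock by pin tool. Read-out: kinetic calcium fluorescence over 3 min.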

[9] = Human pregnane X receptor (PXR) small molecule agonists, qHTS cell viability counter screen (AID 1346977); further: nearly all actives have a fitted effect of over 50% in size
Method in brief: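 Cytotoxicity counter screen run in the same wells as the PXR luciferase assay, using PXR-Luc HepG2 cells in charcoal-stripped serum medium. Viability: CellTiter-Fluor fluorescence after 24hr compound treatment.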

[10] = Caspase-3/7 induction in CHO-K1 cells by small molecules, qHTS cell viability counter screen (AID 1346979); further: nearly all actives have a fitted effect of over 35% in size; further: potency means the concentration at half of the fitted maximal effect
Method in brief: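 Cytotoxicity counter screen run in parallel with the caspase-3/7 assay: CHO-K1 cells, 16hr compound treatment at 37C, then CellTiter-Fluor for 1hr before fluorescence reading.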

[11] = Caspase-3/7 induction in CHO-K1 cells by small molecules, qHTS assay (AID 1346980); further: nearly all actives have a fitted effect of over 15% in size
Method in brief: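 Luminescent Caspase-Glo 3/7 read (30min, room temperature) quantified apoptosis induction. Cells were wild-type CHO-K1, treated with compound for 17hr at 37 C and 5% CO2.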

[12] = Caspase-3/7 induction in HepG2 cells by small molecules, qHTS cell viability counter screen (AID 1346981); further: series mostly up to about 92 µM; nearly all actives have a fitted effect of over 30% in size
Method in brief: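 Cell viability is measured as a cytotoxicity counter screen alongside the Caspase-Glo 3/7 readout in identical wells. Wild-type HepG2 cells are treated with test compounds for 16 hr at 37 C before CellTiter-Fluor addition and a 1-hr incubation.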

[13] = target: Nuclear receptor subfamily 1 group I member 2 (Homo sapiens) (UniProt O75469); assay: Human pregnane X receptor (PXR) small molecule agonists, qHTS assay (AID 1346982); further: nearly all actives have a fitted effect of over 35% in size; further: potency means the concentration at half of the fitted maximal effect
Method in brief: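 Cells: HepG2 stably carrying PXR-Luc. Medium held 5% charcoal-stripped FBS. Compounds in DMSO added after 5 hr plating, incubated 24 hr, then luminescence quantified with ONE-Glo.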

[14] = target: Acetylcholinesterase (Homo sapiens) (UniProt P22303); assay: Acetylcholinesterase (AChE) small molecule antagonists: colormetric cell-based qHTS assay (AID 1347395; calls by dose curve; further: nearly all actives have a fitted effect of over 30% in size; further: potency means the concentration at half of the fitted maximal effect)
Method in brief: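 Cells (SH-SY5Y, 2,000 per well) are seeded and left overnight at 37 C. Compound is added for 30 min, then DTNB and acetylthiocholine for a further 90 min at 37 C before absorbance-based thiocholine detection.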

[15] = Caspase-3/7 induction in HepG2 cells by small molecules, qHTS assay (AID 1346978); further: nearly all actives have a fitted effect of over 15% in size
Method in brief: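 Caspase-3/7 induction was measured by Caspase-Glo 3/7 luminescence (30 min, room temperature) after a 17 hr compound exposure of wild-type HepG2 cells seeded at 2,000 per well and pre-incubated 5 hr.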

[16] = target: Nuclear receptor subfamily 1 group I member 2 (Rattus norvegicus) (UniProt Q9R1A7); assay: Rat pregnane X receptor (rPXR) activation by small molecules, qHTS assay (AID 1346983); conditions: rPXR luciferase reporter cells, One-Glo luminescence, 24 h; stronger effect = higher value; further: nearly all actives have a fitted effect of over 20% in size
Method in brief: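 Luminescent readout (One-Glo luciferase, 30 min room temperature) followed 24 hr compound treatment at 37 C of rPXR cells plated 2,000 per well and preincubated 5hr; qHTS format with compounds delivered in DMSO.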

[17] = target: Nuclear receptor subfamily 1 group I member 2 (Homo sapiens) (UniProt O75469); assay: CYP3A4 induction through human pregnane X receptor (PXR) by small molecules, qHTS assay (AID 1346984); further: nearly all actives have a fitted effect of over 40% in size
Method in brief: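 Quantitative HTS in DPX-2 cells, i.e. HepG2 transfected with PXR response element and CYP3A4-promoter luciferase. Compounds in DMSO incubated 24hr at 37C; then P450-Glo CYP3A4 substrate, 3uM final, 3hr; One-Glo luminescence.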

[18] = target: Nuclear receptor subfamily 1 group I member 2 (Homo sapiens) (UniProt O75469); assay: Human pregnane X receptor (PXR) activation by small molecules, qHTS assay (AID 1346985); further: nearly all actives have a fitted effect of over 40% in size
Method in brief: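 DPX-2 cells (HepG2 co-transfected with a PXR response element and a CYP3A4-promoter luciferase construct) were seeded at 2,000 per well, rested 5 hr at 37C, then exposed to DMSO-dissolved compounds for 24 hr. Activation was read as luciferase luminescence.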

[19] = target: Progesterone receptor (Homo sapiens) (UniProt P06401); assay: qHTS assay to identify small molecule agonists of the progesterone receptor (PR) signaling pathway (AID 1346784; calls by dose curve; further: nearly all actives have a fitted effect of over 30% in size)
Method in brief: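 Cells (PR-UAS-bla HEK 293T, GripTite) were plated in assay medium containing 2% charcoal-stripped FBS and incubated 6 hr. Test compounds in DMSO were added for 16 hr at 37C. FRET substrate was then loaded for 2 hr at room temperature before fluorescence reading.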
On the % scale 0 is the no-effect control and ±100 the full control effect.

Nuclear receptor subfamily 1 group I member 2 (Rattus norvegicus), sequence (Q9R1A7 whole entry, looked up): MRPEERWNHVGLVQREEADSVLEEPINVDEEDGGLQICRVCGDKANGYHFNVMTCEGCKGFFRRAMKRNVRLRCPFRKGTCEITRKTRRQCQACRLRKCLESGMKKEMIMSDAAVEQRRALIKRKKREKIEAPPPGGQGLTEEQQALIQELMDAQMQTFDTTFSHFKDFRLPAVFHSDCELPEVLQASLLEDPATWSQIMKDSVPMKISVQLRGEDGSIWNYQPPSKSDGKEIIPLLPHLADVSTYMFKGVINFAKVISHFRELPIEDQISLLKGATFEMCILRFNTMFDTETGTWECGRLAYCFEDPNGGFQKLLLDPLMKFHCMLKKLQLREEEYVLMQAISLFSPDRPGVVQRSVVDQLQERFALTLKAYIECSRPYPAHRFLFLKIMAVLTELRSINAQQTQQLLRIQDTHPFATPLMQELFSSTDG
Progesterone receptor (Homo sapiens), sequence (P06401 whole entry, looked up): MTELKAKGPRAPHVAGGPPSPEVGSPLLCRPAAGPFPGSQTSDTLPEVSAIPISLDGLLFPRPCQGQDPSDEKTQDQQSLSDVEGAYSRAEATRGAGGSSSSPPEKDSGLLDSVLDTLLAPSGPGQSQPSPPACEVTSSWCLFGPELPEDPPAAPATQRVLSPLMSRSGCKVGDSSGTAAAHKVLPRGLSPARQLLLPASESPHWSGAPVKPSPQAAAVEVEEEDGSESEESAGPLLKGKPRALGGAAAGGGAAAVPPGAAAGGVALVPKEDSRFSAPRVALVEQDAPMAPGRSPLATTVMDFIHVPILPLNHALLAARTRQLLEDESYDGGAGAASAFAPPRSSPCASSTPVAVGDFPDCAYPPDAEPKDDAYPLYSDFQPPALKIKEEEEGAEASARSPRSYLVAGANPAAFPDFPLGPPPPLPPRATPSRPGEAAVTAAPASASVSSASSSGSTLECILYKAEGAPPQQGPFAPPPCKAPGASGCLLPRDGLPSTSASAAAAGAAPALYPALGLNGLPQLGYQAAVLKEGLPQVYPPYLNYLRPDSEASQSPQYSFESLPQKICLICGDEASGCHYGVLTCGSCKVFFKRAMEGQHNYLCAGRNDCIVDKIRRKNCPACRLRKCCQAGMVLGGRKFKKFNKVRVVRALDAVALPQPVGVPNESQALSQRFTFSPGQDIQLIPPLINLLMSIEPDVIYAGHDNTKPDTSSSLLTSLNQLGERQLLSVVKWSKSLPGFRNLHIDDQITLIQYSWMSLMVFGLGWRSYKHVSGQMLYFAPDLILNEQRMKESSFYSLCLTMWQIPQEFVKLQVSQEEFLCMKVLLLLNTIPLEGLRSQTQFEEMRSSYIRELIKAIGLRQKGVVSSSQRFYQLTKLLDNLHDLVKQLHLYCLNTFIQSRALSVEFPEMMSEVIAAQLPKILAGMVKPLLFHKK
Thyrotropin-releasing hormone receptor (Homo sapiens), sequence (P34981 whole entry, looked up): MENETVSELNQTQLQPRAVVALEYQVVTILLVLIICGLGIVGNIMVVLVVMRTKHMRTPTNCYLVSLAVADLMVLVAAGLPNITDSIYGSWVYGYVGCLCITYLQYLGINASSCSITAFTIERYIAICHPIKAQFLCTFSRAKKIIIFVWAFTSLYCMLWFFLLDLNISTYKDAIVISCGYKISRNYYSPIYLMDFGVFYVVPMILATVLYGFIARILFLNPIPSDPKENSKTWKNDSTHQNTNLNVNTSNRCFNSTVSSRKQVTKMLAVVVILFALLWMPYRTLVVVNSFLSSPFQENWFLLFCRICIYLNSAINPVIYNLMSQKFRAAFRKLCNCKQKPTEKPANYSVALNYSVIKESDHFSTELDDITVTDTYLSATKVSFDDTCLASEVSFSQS
Nuclear receptor subfamily 1 group I member 2 (Homo sapiens), sequence (O75469 whole entry, looked up): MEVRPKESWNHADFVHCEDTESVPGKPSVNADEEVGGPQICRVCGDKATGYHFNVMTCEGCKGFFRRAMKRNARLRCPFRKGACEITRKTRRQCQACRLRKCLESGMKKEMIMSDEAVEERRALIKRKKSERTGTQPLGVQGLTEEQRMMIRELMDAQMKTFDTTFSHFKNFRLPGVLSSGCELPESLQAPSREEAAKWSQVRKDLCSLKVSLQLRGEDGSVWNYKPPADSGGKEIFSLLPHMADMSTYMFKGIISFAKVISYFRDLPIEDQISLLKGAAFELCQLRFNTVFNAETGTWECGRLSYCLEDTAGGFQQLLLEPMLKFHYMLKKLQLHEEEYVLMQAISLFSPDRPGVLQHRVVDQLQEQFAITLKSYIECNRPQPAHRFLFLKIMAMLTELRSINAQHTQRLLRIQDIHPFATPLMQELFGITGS
Acetylcholinesterase (Homo sapiens), sequence (P22303 whole entry, looked up): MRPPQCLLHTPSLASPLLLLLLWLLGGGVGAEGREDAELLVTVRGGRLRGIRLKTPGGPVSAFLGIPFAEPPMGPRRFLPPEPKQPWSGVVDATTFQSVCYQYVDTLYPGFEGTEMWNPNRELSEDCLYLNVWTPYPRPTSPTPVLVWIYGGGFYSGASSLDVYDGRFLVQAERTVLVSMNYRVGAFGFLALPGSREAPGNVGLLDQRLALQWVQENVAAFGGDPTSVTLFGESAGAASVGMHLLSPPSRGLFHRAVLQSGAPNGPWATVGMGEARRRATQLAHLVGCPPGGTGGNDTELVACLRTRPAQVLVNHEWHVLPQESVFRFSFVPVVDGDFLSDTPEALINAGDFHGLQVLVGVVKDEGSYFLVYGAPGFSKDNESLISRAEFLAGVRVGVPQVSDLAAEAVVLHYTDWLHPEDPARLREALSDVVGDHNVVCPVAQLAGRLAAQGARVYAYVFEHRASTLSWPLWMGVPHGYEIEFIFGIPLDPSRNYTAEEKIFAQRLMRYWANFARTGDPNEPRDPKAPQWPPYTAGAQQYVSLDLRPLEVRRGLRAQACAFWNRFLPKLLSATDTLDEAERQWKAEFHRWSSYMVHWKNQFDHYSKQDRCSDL

CC(C)(C)NC[C@H](O)c1ccc(O)cc1Cl
inactive: Potency [1] | Potency [2] | Potency [3] | outcome [4] | Potency [5] | outcome [6] | Potency [7] | outcome [8] | Potency [9] | Potency [10] | outcome [11] | Potency [12] | Potency [13] | Potency [14]

Cn1c(CCCC(=O)O)nc2cc(N(CCCl)CCCl)ccc21
inactive: Potency [2] | Potency [3] | outcome [4] | Potency [5] | Potency [7] | outcome [8] | Potency [9] | outcome [15] | outcome [11] | Potency [12] | Potency [13] | max activation [16] -0.144% | Potency [17] | Potency [18] | Potency [14]

CON(C)C(=O)Nc1ccc(Br)c(Cl)c1
active: Potency [13] 27.3 µM
inactive: Potency [19] | Potency [3] | outcome [4] | Potency [5] | outcome [6] | Potency [7] | outcome [8] | Potency [9] | outcome [15] | outcome [11] | Potency [12] | Potency [14]

CCN1CCCC1CNC(=O)C(O)(c1ccccc1)c1ccccc1 (stereo unspecified)
inactive: Potency [19] | Potency [1] | Potency [2] | Potency [3] | outcome [4] | Potency [5] | outcome [15] | Potency [10] | outcome [11] | Potency [12] | Potency [13] | Potency [14]

C=C1C[C@@H]2[C@H](CC[C@]3(C)C(=O)CC[C@@H]23)[C@@]2(C)C=CC(=O)C=C12
active: Potency [13] 26.6 µM
inactive: Potency [19] | Potency [2] | outcome [4] | Potency [5] | Potency [7] | outcome [8] | Potency [9] | outcome [15] | outcome [11] | Potency [12] | Potency [17] | Potency [14]

CCOC(=O)CC(SP(=S)(OC)OC)C(=O)OCC (stereo unspecified)
12.2 µM (active) and inactive: Potency [13]
62.1 µM (active) and inactive: Potency [14]
inactive: Potency [1] | Potency [2] | Potency [3] | outcome [4] | Potency [5] | outcome [6] | Potency [7] | outcome [8] | Potency [9] | outcome [15] | Potency [10] | outcome [11] | Potency [12] | max activation [16] 0.377% | Potency [17] | Potency [18]

CC(C)(O)C(Cl)(Cl)Cl
inactive: Potency [1] | Potency [2] | Potency [3] | outcome [4] | Potency [5] | outcome [6] | Potency [9] | outcome [15] | outcome [11] | Potency [12] | Potency [13] | max activation [16] -2.13% | Potency [17] | Potency [18] | Potency [14]

CN(C)CCc1c[nH]c2cccc(OP(=O)(O)O)c12
inactive: Potency [1] | Potency [2] | Potency [3] | outcome [4] | Potency [5] | outcome [6] | Potency [7] | outcome [8] | Potency [9] | Potency [10] | outcome [11] | Potency [12] | Potency [13] | Potency [14]

CNC(=O)Oc1ccccc1C(C)C
active: Potency [14] 3.56 µM
inactive: Potency [19] | Potency [1] | Potency [2] | Potency [3] | outcome [4] | Potency [5] | outcome [6] | Potency [9] | outcome [15] | outcome [11] | Potency [12] | Potency [13]

CN=CNc1ccc(C)cc1C
inactive: Potency [19] | Potency [1] | Potency [2] | Potency [3] | outcome [4] | Potency [5] | outcome [6] | Potency [9] | outcome [15] | Potency [10] | outcome [11] | Potency [12] | Potency [13] | Potency [14]

CC(C)(C)c1cc(O)ccc1O
inactive: Potency [19] | Potency [1] | outcome [4] | Potency [5] | Potency [7] | outcome [8] | Potency [9] | outcome [15] | outcome [11] | Potency [12] | max activation [16] -1.85%
active: Potency [10] 43.3 µM and 61.1 µM

C[N+]1(C)CCCCC1
inactive: Potency [1] | Potency [2] | outcome [4] | Potency [5] | outcome [6] | Potency [7] | outcome [8] | Potency [9] | Potency [10] | outcome [11] | Potency [12] | Potency [13]

N=C(N)[Se]
inactive: Potency [1] | Potency [2] | Potency [3] | outcome [4] | Potency [5] | outcome [15] | Potency [10] | outcome [11] | Potency [12] | Potency [13] | Potency [14]

C=CCC1(C(C)CC)C(=O)NC(=O)NC1=O (stereo unspecified)
inactive: Potency [19] | Potency [2] | Potency [3] | outcome [4] | Potency [5] | outcome [6] | Potency [9] | outcome [15] | Potency [10] | outcome [11] | Potency [12] | Potency [13] | Potency [14]

CCC(C)C(C)(COC(N)=O)COC(N)=O (stereo unspecified)
inactive: Potency [19] | Potency [1] | Potency [2] | Potency [3] | outcome [4] | Potency [5] | outcome [6] | Potency [7] | outcome [8] | outcome [15] | outcome [11] | Potency [12] | Potency [13] | Potency [14]

CCCC(C)(COC(N)=O)COC(N)=O
active: Potency [13] 51.5 µM
inactive: Potency [19] | Potency [1] | Potency [2] | Potency [3] | outcome [4] | Potency [5] | outcome [6] | outcome [15] | Potency [10] | outcome [11] | Potency [12] | max activation [16] -1.03% | Potency [17] | Potency [18] | Potency [14]

CCOP(=S)(OCC)Oc1ccc(Cl)cc1Cl
inactive: Potency [2] | Potency [3] | outcome [4] | Potency [5] | outcome [6] | Potency [7] | outcome [8] | Potency [9] | outcome [15] | Potency [10] | outcome [11] | Potency [12] | Potency [13] | Potency [14]

CC(C)(N)Cc1ccc(Cl)cc1
inactive: Potency [1] | outcome [4] | Potency [5] | outcome [6] | outcome [15] | Potency [10] | outcome [11] | Potency [12] | Potency [13] | max activation [16] -1.44% | Potency [17] | Potency [18] | Potency [14]
